Most compounds without a hit are left out; they make up all but 17% or so of the library.
TDP1 block – inhibitors of human tyrosyl-DNA phosphodiesterase TDP1; AID 485290; Potency, µM (doses to about 130 µM), for inactives: at the top dose activity change, negative = inhibition, usual class: inhibitors; recombinant TDP1, AlphaScreen DNA substrate cleavage; Q9NUW8; 350,000 compounds, 0.28% hits; further: on the % scale 0 is the no-effect control and ±100 the full control effect; nearly all actives have a fitted effect of over 40% in size
Target sequence (Q9NUW8 whole entry, looked up): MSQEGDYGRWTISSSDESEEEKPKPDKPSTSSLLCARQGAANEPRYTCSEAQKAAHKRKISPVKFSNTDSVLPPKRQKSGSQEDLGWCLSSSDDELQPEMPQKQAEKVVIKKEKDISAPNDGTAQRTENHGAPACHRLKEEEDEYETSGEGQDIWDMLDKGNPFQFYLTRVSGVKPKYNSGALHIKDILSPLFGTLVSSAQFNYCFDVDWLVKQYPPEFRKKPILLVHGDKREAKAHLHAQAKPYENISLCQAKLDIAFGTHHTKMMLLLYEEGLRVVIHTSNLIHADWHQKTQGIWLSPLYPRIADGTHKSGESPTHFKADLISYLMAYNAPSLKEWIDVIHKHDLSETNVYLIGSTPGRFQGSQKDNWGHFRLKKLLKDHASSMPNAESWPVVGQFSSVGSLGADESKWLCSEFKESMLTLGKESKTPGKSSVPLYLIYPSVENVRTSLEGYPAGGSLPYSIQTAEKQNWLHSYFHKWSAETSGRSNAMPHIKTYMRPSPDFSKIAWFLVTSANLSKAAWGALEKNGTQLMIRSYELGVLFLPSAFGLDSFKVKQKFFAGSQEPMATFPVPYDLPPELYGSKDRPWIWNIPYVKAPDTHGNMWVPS
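E. coli-derived human Tdp1, 1 nM final. Cpd preinc 15 min RT; substrate 15 nM final, 5 min RT; AS bead mix 10 ug/ml final, 10 min RT. Signal loss = tyrosine-FITC cleavage. No-enzyme wells = max signal.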
ClpP mod – qHTS Assay for Activators of ClpP. ATP-dependent Clp protease proteolytic subunit (Bacillus subtilis (strain 168)), P80244. 340,000 compounds, 1.9% hits. Potency, µM (series often up to 57.5 µM), for the others: at the highest dose activity change, negative = active. AID 651965, 2013. purified B. subtilis ClpP, FRET peptide cleavage, 20 min; active means well fitted falling curve with a large enough effect; inconclusive means small, poorly fitted or top-dose-only effect; inactive means no such curve, though single readings can be large or run the other way; further: the source files actives as falling curves though it sought activators and does not explain the sign; nearly all actives have a fitted effect of over 65% in size
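Purified B. subtilis ClpP, 10 microg/mL final in Tris/HCl pH8 with KCl, BSA, glycerol and Tween-20, cleaved an Abz/nitrotyrosine-quenched decapeptide. Fluorescence (ex 320, em 430) was read at 0 and 20 min at room temperature. Delta was normalized to 5.8 microM ADEP and DMSO/no-enzyme controls.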
TDP1 cell CPT – growth inhibition of DT40 Tdp1-/-;hTDP1 cells with camptothecin (screen for TDP1 inhibitors); chicken DT40 Tdp1-/-;hTDP1 cells + 20 nM CPT, ATP luminescence, 48 h; Potency, µM (highest dose often 46.2 µM), for the others: top-dose activity change, negative = growth inhibition, most hits filed as inhibitors; 420,000 compounds, 12% hits; further: on the % scale 0 is the no-effect control and ±100 the full control effect; nearly all actives have a fitted effect of over 55% in size
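Chicken DT40 Tdp1-/- cells complemented with human TDP1, 400 cells/well, exposed to compounds plus 20 nM camptothecin for at least 48 h at 37 C; viability read as ATP content by CellTiter-Glo luminescence.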
DT40 TDP1 no CPT – qHTS for Inhibitors of human tyrosyl-DNA phosphodiesterase 1 (TDP1): qHTS in cells in absence of CPT; DT40 Tdp1-/- hTDP1 cells, no CPT, ATP luminescence, 48 h; Potency, µM (doses to about 46.2 µM), for the others: top-dose activity change, negative = growth inhibition, most hits filed as inhibitors; 420,000 compounds, 15% hits; AID 686978, 2013; further: on the % scale 0 is the no-effect control and ±100 the full control effect; nearly all actives have a fitted effect of over 55% in size
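Compound effects on proliferation are scored in DT40 Tdp1-/-;hTDP1 cells in the absence of CPT. ATP levels (CellTiter-Glo luminescence) are recorded after a ≥48 hr, 37 °C incubation.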
* = called active by the depositor; ? = inconclusive; . = no result given; ! = not confirmed by another sample; [ ] = dose if it differs, or a comment. Unless noted, the call rests on the fitted dose curve; in most records, active means well fitted curve in the direction sought with a large enough effect; inconclusive means small, poorly fitted or top-dose-only effect, or another doubt; inactive means no such curve, though single readings can be large; an effect the other way counts as inactive or inconclusive. Potency means the concentration at half of the fitted maximal effect.

SMILES	TDP1 block	ClpP mod	TDP1 cell CPT	DT40 TDP1 no CPT
COCC(=O)N(c1c(C)cccc1C)C(C)C(=O)OC (configuration not stated)	.	.	3%	?
CC(=O)c1ccc2c(c1)C1C(Cl)C(Sc3ccccc3[N+](=O)[O-])CC1C(c1ccccc1[N+](=O)[O-])N2 (configuration not stated)	-3%[56.1 µM]	0%	10µM*	13µM*
Nc1c2c(nc3sc4c(c13)CCCC4)CCCCC2	3%	-4%	?	18µM*
COc1ccc(-n2c(/C=C/c3cccc(F)c3)nc3ccccc3c2=O)cc1Cl	0%	-1%	21µM*	?
c1ccc(N2CCN(c3ncnc4c3nc3n4CCCC3)CC2)cc1	1%	-23%	?	?
CCCNC(=O)c1c(N)n(Cc2ccco2)c2nc3ccccc3nc12	-1%	28µM*	23µM*	?
CC(C)C(=O)N1CCC(CN=Cc2c(O)n(C3CCCCC3)c(=O)n(C3CCCCC3)c2=O)CC1	7%	-2%	?	23µM*
COc1cccc(C2CC3C(=O)C=CC2N3Cc2ccccc2)c1 (configuration not stated)	8%	-2%	21µM*	16µM*
COc1cc2c(cc1O)C(CCc1ccc(Cl)cc1)N(C)CC2 (configuration not stated)	10%	.	.	.
Cc1ccc2c(c1)C1CN(C)CCC1N2C(=O)c1cccnc1Cl (configuration not stated)	1%	-3%	-14%	-22%
C=C1C/C(=C\C)C(=O)O[C@@H]2CCN3CC=C(COC(=O)[C@@]1(C)O)[C@H]23	5%[56.1 µM]	.	.	.
Nc1ncnc2c1ncn2[C@@H]1O[C@H](COP(=O)(O)CP(=O)(O)O)[C@@H](O)[C@H]1O	2%	1%	4.1µM*	?
Cc1cc(/C=C2\C(=O)NC(=O)N(Cc3ccccc3Cl)C2=O)c(C)n1-c1ccc(C(=O)O)cc1	22µM*	0%	-2%	11%
CCOc1ccc(Cl)cc1CNCCc1ccc(F)cc1	0%	.	21µM*	16µM*
COCCOc1ccc(C(F)(F)F)cc1NC(=O)CN1C(=O)NC2(CCCc3ccccc32)C1=O (configuration not stated)	0%	.	?	26µM*
COC(=O)C1=C(c2ccc(S(C)(=O)=O)cc2)C[C@@H]2CC[C@H]1N2C(=O)NCc1ccco1	.	0%	3%	1%
CCOc1ccc(OC(=O)c2ccc3c(=O)n4c(nc3c2)CCC4)cc1	.	-4%	?	?
Cc1cccc2nc(-c3ccccc3)c(-c3ccc(CN4CCC(n5c(=O)[nH]c6ccccc65)CC4)cc3)nc12	.	25µM*	9.2µM*	13µM*
CCCCC[C@H]1CCCCC[C@H](O)C[C@@H](O)[C@H](O)/C=C/C(=O)O1	.	3%	?	?
O=C(c1ccccc1)C(CN1CCCC1)c1ccccc1 (configuration not stated)	-2%	648%	1.8µM*	1.6µM*
O=C(Nc1ccc(OC(=O)N2CCCCC2)cc1)N1CCOCC1	3%	.	2%	4%
Cc1cc(C)nc(N2Cc3ccccc3C2=N)n1	3%	0%	?	23µM*
CC[C@H](C)[C@@H]1NC(=O)CNC(=O)c2csc(n2)[C@H](C(C)(C)O)OC(=O)C(C)(C)[C@H](CCCC(C)(Cl)Cl)OC(=O)c2csc1n2	.	1%	0.052µM*	0.18µM*
CC1=CC(C)CC(C)OC(=O)CC(c2ccc(O)cc2)NC(=O)C(Cc2c(Br)[nH]c3ccccc23)N(C)C(=O)C(C)NC(=O)C(C)C1 (configuration not stated)	.	-7%	0.026µM*	0.015µM*
COC(=O)/C(C)=C\CC12OC(C)(C)C3CC(C=C4C(=O)c5c(OC)c6c(c(CC=C(C)C)c5OC431)OC(C)(CCC=C(C)C)C=C6)C2=O (configuration not stated)	20%[56.1 µM]	.	4.6µM*	3.7µM*
c1ccc(N2CCC3(CCNCC3)CC2)nc1	.	.	18µM*	?
Cc1ccc2c(C)c3ccc4ccccc4c3c[n+]2c1	.	8%	3.7µM*	4.6µM*
C/C(=N\Nc1ccccc1)c1c(O)n(-c2ccccc2)c(=O)[nH]c1=O	8%	.	8%	-7%
O=C1Nc2ccccc2C1Cc1nc2ccccc2c(=O)n1-c1ccccc1 (configuration not stated)	.	-6%	?	?
